Screening data: PubChem BioAssay, several laboratories
Mdm2-MdmX inh = inhibitors of human Mdm2-MdmX association, primary screen, cell-based, luminescence, split luciferase, SaOS-2, uHTS; SaOS-2 split-luciferase Mdm2/MdmX complementation; inhibition, % at 8 µM; 3% of 330,000 active;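 active = inhibition of at least 50% at 8 µM in the primary screen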
Target sequence (O15151 whole entry, looked up): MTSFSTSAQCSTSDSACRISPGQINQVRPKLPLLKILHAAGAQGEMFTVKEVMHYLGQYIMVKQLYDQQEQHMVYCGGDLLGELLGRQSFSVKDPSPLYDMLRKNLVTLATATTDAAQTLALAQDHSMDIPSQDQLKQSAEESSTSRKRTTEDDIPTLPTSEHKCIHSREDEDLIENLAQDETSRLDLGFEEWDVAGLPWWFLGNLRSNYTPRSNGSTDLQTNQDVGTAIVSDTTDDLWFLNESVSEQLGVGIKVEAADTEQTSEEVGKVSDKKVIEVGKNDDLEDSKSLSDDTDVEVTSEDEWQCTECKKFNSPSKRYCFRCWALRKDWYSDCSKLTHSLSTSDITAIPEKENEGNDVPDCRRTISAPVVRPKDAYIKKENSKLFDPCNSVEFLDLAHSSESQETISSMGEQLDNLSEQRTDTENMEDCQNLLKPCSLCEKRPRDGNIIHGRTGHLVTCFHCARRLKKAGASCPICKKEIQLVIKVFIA
Target sequence (Q00987 whole entry, looked up): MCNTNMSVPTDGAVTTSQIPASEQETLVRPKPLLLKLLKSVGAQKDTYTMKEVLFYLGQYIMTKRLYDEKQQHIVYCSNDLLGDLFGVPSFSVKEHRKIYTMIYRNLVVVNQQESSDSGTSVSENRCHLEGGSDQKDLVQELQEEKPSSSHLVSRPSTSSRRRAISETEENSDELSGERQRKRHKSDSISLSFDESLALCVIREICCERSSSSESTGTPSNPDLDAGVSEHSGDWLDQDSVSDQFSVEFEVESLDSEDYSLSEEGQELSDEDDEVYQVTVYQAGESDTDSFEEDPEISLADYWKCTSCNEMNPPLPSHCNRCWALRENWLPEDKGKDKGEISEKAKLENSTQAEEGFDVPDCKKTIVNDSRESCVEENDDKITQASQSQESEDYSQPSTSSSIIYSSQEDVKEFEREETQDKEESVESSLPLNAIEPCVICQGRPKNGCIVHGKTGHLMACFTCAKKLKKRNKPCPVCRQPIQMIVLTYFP
Jurkat NFkB inh = inhibitors of induced NF-kB luciferase reporter, primary screen, TCR NF-kB activation inhibitor project, cell-based, luminescence, uHTS; Jurkat, PMA/ionomycin-induced NF-kB luciferase reporter; inhibition, % at 4 µM; 0.53% of 330,000 active; in the data active = inhibition above about 50%
697 NFkB inh = inhibitors of PMA/ionomycin-induced NF-kB reporter, 697 cells, primary screen, B-cell NF-kB inhibitor project, cell-based, luminescence, uHTS. AID 435022, 2010. inhibition, % at 4 µM. 0.33% of 330,000 active. 697 B-cell NF-kB luciferase reporter, 16 h; in the data active = inhibition above about 35%
Shn3 inh set2 = reduction of Shn3 3'UTR firefly luciferase signal, primary screen, Schnurri-3 inhibitor project, cell-based, Clone20 osteoblasts, set 2; Clone20 osteoblast Shn3 3'UTR firefly luciferase, 24 h; inhibition, % at 12.5 µM; 0.52% of 360,000 active; AID 588674, 2011;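 active = mean inhibition of at least 75% with every replicate also reaching 75%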
Gli-Sufu antag = Gli-Sufu pathway antagonists, primary screen, luciferase luminescence, Sufu-KO-LIGHT cells, uHTS; Sufu-KO-LIGHT fibroblasts, Gli luciferase reporter luminescence; AID 588413, 2011; 0.74% of 340,000 active; inhibition, % at 5 µM;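 active = inhibition above about 55%, limit read from the data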
Mdm2 MdmX conf = Mdm2-MdmX complex disruptors, retested hits, confirmation, luminescence, single concentration; shares compounds with Mdm2-MdmX inh; Mdm2-MdmX binding, luminescent assay; inhibition, % at 8 µM; 55% of 10,000 active; in the data active = inhibition above about 40%
Full FLuc ctr = full-length luciferase signal inhibition, confirmation, counter-screen for Mdm2/MdmX interaction inhibitor project, cell-based, single concentration, SaOS-2; SaOS-2 full-length luciferase counterscreen, luminescence; shares compounds with Mdm2-MdmX inh; 77% of 6,200 active; inhibition, % at 8 µM; AID 504607, 2011;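 active = mean inhibition at 8 µM reaching about 37%, which flags the compound as non-specific, limit read from the data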;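 note: p53-null SaOS-2 cells with luciferase driven by a doxycycline-inducible promoter; compound on cells about two nights before reading with doxycycline added after day one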
A number is an active result; n = inactive; x = no result given. Rows were chosen to be rich in hits. Some 3.8% of all compounds tested hit in one or more screens of this group.

SMILES | Mdm2-MdmX inh | Jurkat NFkB inh | 697 NFkB inh | Shn3 inh set2 | Gli-Sufu antag | Mdm2 MdmX conf | Full FLuc ctr
CS(=O)(=O)c1nc(-c2ccccc2)cc(-c2ccccc2)c1C#N | 100 | n | n | n | n | n | x
COc1cc(-c2noc(C)c2C(=O)NCCO)cc(OC)c1OC | n | n | n | n | n | x | x
N#C/C(=C\c1ccc(N2CCOCC2)o1)c1nc2ccccc2[nH]1 | n | n | n | n | n | x | x
COCCCN1C(=O)C(CC(=O)NC(c2ccccc2)c2ccccc2)CC(C(=O)N(C(C)C)C(C)C)=C1C (centres undefined) | x | x | x | n | x | x | x
CC1CCCCN1C(=O)c1cccc(NC2=C(Cl)C(=O)N(Cc3ccccc3)C2=O)c1 (centres undefined) | 76 | n | n | n | n | n | x
Cc1cc(C(=O)NC2CCCc3c2cnn3-c2ccc(C(C)(C)C)cc2)n[nH]1 (centres undefined) | n | n | n | n | n | x | x
CCc1sc(C(=O)Nc2nccs2)cc1C | n | n | n | n | n | x | x
COc1cccc(/C=C2/Sc3ccc(C(=O)NCCN4CCCC4)cc3NC2=O)c1 | 58 | n | n | n | n | n | x
COc1ccc(-c2oc3ncnc(NCCCN(C)C)c3c2-c2ccc(OC)cc2)cc1 | 96.6 | n | n | n | n | 42.0 | n
Cc1c(C(=O)N2CCCC2)c(S(=O)(=O)Nc2cccc(Br)c2)c(C)n1C | n | n | n | n | n | x | x
N#C/C(C(=O)NCc1ccccc1)=C1/N=C(NC(=O)c2ccco2)c2ccccc21 | 65 | n | n | n | n | n | x
CCCCNc1c(-c2ccc(Sc3ccc(OC)cc3)cc2)nc2cc(C)ccn12 | 80 | n | n | n | n | n | x
CC(=O)Nc1ccc(NC(=O)COC(=O)[C@@H]2CCCN2C(=O)c2cccs2)cc1 | n | n | n | n | n | x | x
O=C1C2C3CCC(C3)C2C(=O)N1Cc1ccccc1 (centres undefined) | n | n | n | n | n | x | x
CCCCCCCCCCC[N+](C)(C)CC/C=C1/c2ccccc2Sc2ccc(Cl)cc21 | 78 | n | n | 92 | n | 69 | n
CN(C)CCNC(=O)/C(=C/c1ccc(-c2ccc(Cl)cc2Cl)o1)NC(=O)c1ccccc1 | 100 | n | n | n | n | 100 | n
Oc1ccc(CN2CCc3ccccc3C2)c2cccnc12 | 51.1 | n | n | 84.4 | 84.3 | 77.7 | n
COc1ccc(/C=C2/SC(=S)N(CCCC(=O)N3CCN(C)CC3)C2=O)cc1 | 54.7 | n | n | n | n | n | n
CCN(CC)c1ccc(S(=O)(=O)N2CCOCC2)cc1NC(=O)c1cc(=O)c2ccccc2o1 | 51 | n | n | n | n | n | x
O=C(Nc1ccc(OC(=O)c2ccccc2)c(-c2nc3ccccc3s2)c1)c1ccccc1 | 67.9 | n | n | n | n | n | x
CCCNc1nc(-c2ccccc2)c(C(=O)OCC)cc1C#N | 62.8 | n | n | n | n | 52.2 | 63.5
COCCNC(=O)Cc1c(C)c2c(cc(C)c3c(C(C)(C)C)coc32)oc1=O | 67 | n | n | n | n | 44 | 64
O=C(/C=C/c1ccc(S(=O)(=O)N2CCOCC2)cc1)NCc1ccccc1Cl | n | n | n | n | n | x | x
C[C@H](CO)N1C[C@H](C)[C@@H](CN(C)Cc2ccc(Oc3ccccc3)cc2)Oc2c(NS(=O)(=O)c3cn(C)cn3)cccc2C1=O | n | n | n | n | n | x | x
O=C(CCN1C(=O)/C(=C/c2ccccc2F)SC1=S)Nc1ccccn1 | n | n | n | n | n | x | x
SMILES | Mdm2-MdmX inh | Jurkat NFkB inh | 697 NFkB inh | Shn3 inh set2 | Gli-Sufu antag | Mdm2 MdmX conf | Full FLuc ctr
Cc1ccc(Cl)c(NC(=O)COC(=O)c2nn(-c3ccccc3)cc2O)c1Cl | n | n | n | n | n | x | x
NC(=O)c1ccc(NC(=O)COC(=O)c2cc3ccccc3cc2O)cc1 | 54 | n | n | n | n | n | x
CC(=O)Nc1cccc(-c2cnc(N)c(C(=O)c3cccnc3)n2)c1 | 90.0 | n | n | n | n | 93.4 | 54.5
CCCCN(CC)CCNC(=O)c1cc2c(=O)[nH]c3ccc(C)cc3c2s1 | 83 | n | n | n | n | 47 | 68
N#Cc1sc2nc3c(c(-c4ccco4)c2c1N)CCCC3 | n | n | n | n | n | x | x
COc1ccccc1-c1nnc(C2CCN(S(=O)(=O)c3ccccc3[N+](=O)[O-])CC2)o1 | n | n | n | n | n | x | x
COc1ccc(-c2csc(Nc3ccc(C)cn3)n2)cc1OC | n | n | n | n | n | x | x
N#CC(C#N)=c1ccc2c(c1)NC1(CCCCC1)N=2 | 70.9 | n | n | n | n | 49.9 | n
COc1cc2sc(-c3ccccc3OC)c(-c3ccc(OCCN4CCCCC4)cc3)c2cc1OC | 100.5 | n | n | n | n | 43.2 | 55.6
CS(=O)(=O)c1ncc(Cl)c(C(=O)Nc2ccc(N3CCOCC3)cc2)n1 | 88 | n | n | 94 | n | 53 | 41
CN1CCN(S(=O)(=O)c2ccc(Sc3nnnn3-c3ccccc3)c([N+](=O)[O-])c2)CC1 | 88 | n | n | 87 | n | 77 | 56
C=CCNc1nc(Nc2ccc(OC)c(OC)c2)c2sc(-c3ccccc3)cc2n1 | x | x | x | n | x | x | x
Cc1cc(=O)oc2c1ccc1oc(/C(=N/O)c3ccccc3)c(C)c12 | 58 | n | n | n | n | n | x
CCOCCCNC(=O)c1ccc(Cn2c(=S)[nH]c3c([nH]c4ccc(OC)cc43)c2=O)cc1 | n | n | n | n | n | x | x
COc1ccc(/C=C2/SC(=S)N(CCC(=O)N3CCN(C)CC3)C2=O)cc1 | n | n | n | n | n | x | x
Cc1ccc(C)c(SCC(=O)OCC(=O)NCCNC(=O)COC(=O)CSc2cc(C)ccc2C)c1 | n | n | n | n | n | x | x
CS(=O)(=O)Nc1ccccc1C(=O)Nc1cc(Cl)cc(Cl)c1 | 60 | n | n | n | n | 92 | n
CCCCC[C@H]1CN(CCCC)C(=O)[C@@H]1CC(=O)NCc1ccccc1 | n | n | n | n | n | x | x
CC/C=C(\NC(C)=O)c1ccccc1 | n | n | n | n | n | x | x
COc1ccc(S(=O)(=O)N2CCCCC2)cc1NC(=O)CCNC(=O)c1ccco1 | n | n | n | n | n | x | x
COc1ccc(-c2cc(C)no2)cc1S(=O)(=O)N(C)c1ccc(C)c(C)c1 | n | n | n | n | n | x | x
O=C1C(Cl)=C(Nc2cccc(O)c2)C(=O)N1Cc1ccccc1 | 52 | n | n | n | n | n | x
COc1cc2c(cc1OC)C(C)N(C(=O)c1cc3c(C)cc(C)cc3[nH]1)CC2 (centres undefined) | 67 | n | n | n | n | 73 | 48
O=S(=O)(c1ccc(Br)cc1Cl)N1CCN(CCO)CC1 | n | n | n | n | n | x | x
O=C(N/N=C/c1sc(=O)n(Cc2ccc(Br)cc2)c1Cl)c1ccco1 | 59 | n | n | n | n | n | x
COc1ccc(Nc2nc(-c3cccs3)nc3ccccc23)cc1S(=O)(=O)N1CCOCC1 | 85 | n | n | n | n | 82 | 57
CNC(C)C#Cc1c(-c2cc(OC)c(OC)c(OC)c2)noc1C (centres undefined) | n | n | n | n | n | x | x
CCCn1c(N)c(N(CCOC)C(=O)c2ccc(-c3ccc(Cl)cc3)o2)c(=O)[nH]c1=O | n | n | n | n | n | x | x
